Measured values reported in PubChem BioAssay AID1159580 (chemical genetic matrix, 2015).
In all, about 5,500 compounds went through this assay and about 2,000 (36%) were called active. Roughly 18% stayed inconclusive and do not appear here. Rule as the data show it: active = normalized growth mostly below about 0.91 (no sharp cut-off); inconclusive = no clear call, values can overlap the other calls; inactive = mostly above about 0.92. Some of the results follow.

Assay: chemical genetic growth profiling, strain panel (AID 1159580);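 also: tested at 20 µM; growth read once vehicle control cultures reached saturation at 30 °C; 1 = growth at the plate median or of vehicle wells; lower values mean less growth of the strain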
Conditions: growth OD

Measured: normalized growth

CCn1cc(C(=O)O)c(=O)c2cc(F)c(N3CCNCC3)cc21
inactive: S. cerevisiae deletion strains, locus YJR043C, strain POL32, hits give low values 0.99 | S. cerevisiae deletion strains, locus YJR066W, strain TOR1, hits give low values 0.954 | S. cerevisiae deletion strains, locus YKL009W, strain mrt4, hits give low values 0.994 | S. cerevisiae deletion strains, locus YKL068W, hits give low values 1.01 | S. cerevisiae deletion strains, locus YKL085W, strain MDH1 (second series), hits give low values 1 | S. cerevisiae deletion strains, locus YKL085W, strain MDH1, hits give low values 1 | S. cerevisiae deletion strains, locus YKL160W, strain elf1, hits give low values 1.02 | S. cerevisiae deletion strains, locus YKL190W, strain CNB1, hits give low values 1.01 | S. cerevisiae deletion strains, locus YKR001C, strain vps1, hits give low values 0.985 | S. cerevisiae deletion strains, locus YKR026C, strain gcn3, hits give low values 0.978 | S. cerevisiae deletion strains, locus YKR091W, strain srl3, hits give low values 0.992 | S. cerevisiae deletion strains, locus YLL001W, strain dnm1, hits give low values 0.998 | S. cerevisiae deletion strains, locus YLL026W, hits give low values 0.992 | S. cerevisiae deletion strains, locus YLL041C, strain sdh2, hits give low values 0.981 | S. cerevisiae deletion strains, locus YLR027C, strain aat2, hits give low values 0.988 | S. cerevisiae deletion strains, locus YLR039C, strain RIC1, hits give low values 0.92 | S. cerevisiae deletion strains, locus YLR058C, strain SHM2, hits give low values 1.01 | S. cerevisiae deletion strains, locus YLR102C, strain apc9, hits give low values 1 | S. cerevisiae deletion strains, locus YLR113W, strain HOG1, hits give low values 1.02 | S. cerevisiae deletion strains, locus YLR221C, strain rsa3, hits give low values 1.01 | S. cerevisiae deletion strains, locus YLR258W, strain gsy2, hits give low values 0.988 | S. cerevisiae deletion strains, locus YLR262C, strain YPT6 (second series), hits give low values 0.97 | S. cerevisiae deletion strains, locus YLR262C, strain YPT6, hits give low values 0.92 | S. cerevisiae deletion strains, locus YLR268W, strain sec22, hits give low values 0.96 | S. cerevisiae deletion strains, locus YLR320W, strain mms22, hits give low values 0.998 | S. cerevisiae deletion strains, locus YLR330W, strain CHS5, hits give low values 1 | S. cerevisiae deletion strains, locus YLR342W, strain FKS1 (second series), hits give low values 0.927 | S. cerevisiae deletion strains, locus YLR342W, strain FKS1, hits give low values 0.991 | S. cerevisiae deletion strains, locus YLR357W, strain rsc2, hits give low values 0.95 | S. cerevisiae deletion strains, locus YLR370C, strain arc18, hits give low values 0.982 | S. cerevisiae deletion strains, locus YLR371W, strain rom2, hits give low values 1.01 | S. cerevisiae deletion strains, locus YLR384C, strain iki3, hits give low values 0.983 | S. cerevisiae deletion strains, locus YLR418C, strain cdc73, hits give low values 0.924 | S. cerevisiae deletion strains, locus YML016C, strain PPZ1, hits give low values 1 | S. cerevisiae deletion strains, locus YML032C, strain rad52, hits give low values 0.987 | S. cerevisiae deletion strains, locus YML120C, strain ndi1, hits give low values 0.976 | S. cerevisiae deletion strains, locus YML124C, strain tub3, hits give low values 1 | S. cerevisiae deletion strains, locus YMR058W, strain fet3, hits give low values 0.986 | S. cerevisiae deletion strains, locus YMR078C, strain ctf18, hits give low values 1.01 | S. cerevisiae deletion strains, locus YMR125W, strain sto1, hits give low values 0.965 | S. cerevisiae deletion strains, locus YMR129W, hits give low values 0.969 | S. cerevisiae deletion strains, locus YMR205C, strain PFK2, hits give low values 1.01 | S. cerevisiae deletion strains, locus YMR223W, strain ubp8, hits give low values 0.989 | S. cerevisiae deletion strains, locus YMR231W, strain pep5, hits give low values 0.987 | S. cerevisiae deletion strains, locus YMR263W, strain SAP30, hits give low values 0.998 | S. cerevisiae deletion strains, locus YMR307W, strain GAS1, hits give low values 0.899 | S. cerevisiae deletion strains, locus YNL067W, strain RPL9B, hits give low values 1.01 | S. cerevisiae deletion strains, locus YNL071W, strain lat1, hits give low values 0.962 | S. cerevisiae deletion strains, locus YNL128W, strain TEP1, hits give low values 1.03 | S. cerevisiae deletion strains, locus YNL183C, strain NPR1, hits give low values 0.962 | S. cerevisiae deletion strains, locus YNL209W, strain ssb2, hits give low values 0.986 | S. cerevisiae deletion strains, locus YNL233W, strain BNI4, hits give low values 0.998 | S. cerevisiae deletion strains, locus YNL248C, strain rpa49, hits give low values 0.992 | S. cerevisiae deletion strains, locus YNL250W, strain rad50, hits give low values 0.985 | S. cerevisiae deletion strains, locus YNL271C, strain bni1, hits give low values 0.986 | S. cerevisiae deletion strains, locus YNL298W, strain CLA4, hits give low values 0.99 | S. cerevisiae deletion strains, locus YNL307C, strain MCK1, hits give low values 0.997 | S. cerevisiae deletion strains, locus YNL322C, strain KRE1 (second series), hits give low values 0.981 | S. cerevisiae deletion strains, locus YNR049C, strain mso1, hits give low values 0.985 | S. cerevisiae deletion strains, locus YNR052C, strain pop2, hits give low values 0.998 | S. cerevisiae deletion strains, locus YOL006C, strain TOP1, hits give low values 0.965 | S. cerevisiae deletion strains, locus YOL012C, strain htz1 0.792 | S. cerevisiae deletion strains, locus YOL147C, strain pex11, hits give low values 0.999 | S. cerevisiae deletion strains, locus YOR001W, strain rrp6, hits give low values 0.94 | S. cerevisiae deletion strains, locus YOR061W, strain CKA2, hits give low values 1 | S. cerevisiae deletion strains, locus YOR069W, strain VPS5, hits give low values 1.01 | S. cerevisiae deletion strains, locus YOR070C, strain gyp1, hits give low values 0.979 | S. cerevisiae deletion strains, locus YOR080W, strain dia2, hits give low values 0.974 | S. cerevisiae deletion strains, locus YOR083W, strain WHI5, hits give low values 1.04 | S. cerevisiae deletion strains, locus YOR106W, strain vam3, hits give low values 1 | S. cerevisiae deletion strains, locus YOR136W, strain idh2, hits give low values 1.01 | S. cerevisiae deletion strains, locus YOR144C, strain elg1, hits give low values 0.998 | S. cerevisiae deletion strains, locus YOR184W, strain ser1, hits give low values 1.01 | S. cerevisiae deletion strains, locus YOR231W, strain MKK1, hits give low values 0.988 | S. cerevisiae deletion strains, locus YOR265W, strain rbl2, hits give low values 0.983 | S. cerevisiae deletion strains, locus YOR270C, strain vph1, hits give low values 0.956 | S. cerevisiae deletion strains, locus YOR290C, strain snf2, hits give low values 0.974 | S. cerevisiae deletion strains, locus YOR316C, strain cot1, hits give low values 1.01 | S. cerevisiae deletion strains, locus YPL051W, strain arl3, hits give low values 0.994 | S. cerevisiae deletion strains, locus YPL055C, strain LGE1, hits give low values 0.991 | S. cerevisiae deletion strains, locus YPL078C, strain atp4, hits give low values 0.979 | S. cerevisiae deletion strains, locus YPL106C, strain sse1, hits give low values 0.972 | S. cerevisiae deletion strains, locus YPL240C, strain hsp82, hits give low values 0.983 | S. cerevisiae deletion strains, locus YPL256C, strain CLN2, hits give low values 0.944 | S. cerevisiae deletion strains, locus YPR119W, strain clb2, hits give low values 1 | S. cerevisiae deletion strains, locus YPR141C, strain kar3, hits give low values 1 | S. cerevisiae deletion strains, locus YPR163C, strain tif3, hits give low values 1 | S. cerevisiae deletion strains, locus YPR167C, strain met16, hits give low values 1.01 | S. cerevisiae deletion strains, strain wtn01, hits give low values 0.998 | S. cerevisiae strains, strain wild type, hits give low values 1.01
